Some compounds were tested as several samples or in several runs, with calls that do not always agree. Calls of active or inactive are those of the source. How the source made its calls: active means hit-call score of the fitted dose curve at least 0.9, where 1 is the maximum; inactive means score below 0.9.

A short description of the first assay: ATG_GATA_CIS: Attagene CIS-FACTORIAL HepG2 Assay for human GATA Binding Protein (AID 2282944). The following applies: HepG2 GATA cis-element reporter, Attagene multiplex mRNA; actives raise or lower the signal. A digest of the protocol:
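Transfected cis-reporter HepG2 cells were treated with chemicals for 24 hours. Total RNA was then converted to cDNA, amplified with reporter-specific primers and analysed by fluorescent capillary electrophoresis, using DMSO-treated wells as baseline.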
`COc1cc(-c2ccc(N)c(OC)c2)ccc1N`: the molecule was classed as inactive.

For the molecule `CC(=O)C(Cl)C(=O)N(C)C` (stereo not given), the molecule was called inactive.

Turning to `O=C(Cl)c1ccc(Cl)cc1`, the molecule was classed as inactive.

Regarding `CC(C)(C)CC(C)(C)c1ccc(O)cc1`, the call was inactive.

Consider `C=CC(=O)N(C)C`, for which the molecule was classed as inactive.

In the case of `CCOP(=O)(CN(CCO)CCO)OCC`, the molecule was classed as inactive.

Regarding `C(=NC1CCCCC1)=NC1CCCCC1`, the molecule was classed as inactive.

In the case of `ClC1=C(Cl)[C@]2(Cl)[C@H]3[C@H]([C@H]4C=C[C@H]3C4)[C@@]1(Cl)C2(Cl)Cl`, the outcome was inactive.

On to `CC(C)c1ccc(CO)cc1`, for which the molecule was classed as inactive.

Take `CCC1(c2ccc(N)cc2)CCC(=O)NC1=O` (stereo not given): the outcome was inactive.

On to `COc1ccccc1OC`, for which the call was inactive.

As for `Clc1nc(Cl)nc(Cl)n1`, the outcome was inactive.

For `CC(C)C1CCC(Cc2ccc(Cl)cc2)C1(O)Cn1cncn1` (stereo not given), the call was inactive.

Turning to `Cc1ccc2ccccc2c1C`, the call was inactive.

For `C[C@]12CC[C@H](O)CC1=CC[C@@H]1[C@@H]2CC[C@]2(C)C(=O)CC[C@@H]12`, the molecule was classed as inactive.

Consider `ClCc1cccnc1`, for which the outcome was inactive.

Take `C[C@]12CCC(=O)C[C@@H]1CC[C@@H]1[C@@H]2CC[C@]2(C)[C@@H](O)CC[C@@H]12`: the molecule was called inactive.

Turning to `Oc1cccc2cccnc12`, the outcome was inactive.

Regarding `Cc1cc(Cl)ccc1O[C@H](C)C(=O)O`, the molecule was classed as inactive.

Turning to `COc1ccc(C=O)cc1`, the molecule was called inactive.

As to `CNC(=O)O/N=C/C(C)(C)S(C)=O` (stereo not given), the call was inactive.

As for `COP(=S)(OC)Oc1ccc(S(=O)(=O)N(C)C)cc1`, the molecule was classed as inactive.

As to `OCc1ccco1`, the molecule was called inactive.

On to `O=[N+]([O-])c1c(Cl)c(Cl)cc(Cl)c1Cl`, for which the call was inactive.

As to `Cc1ccc(N)cc1Cl`, the outcome was inactive.

Regarding `NC(=O)O`, the call was inactive.

On to `O=C(O)C(F)(F)C(F)(F)C(F)(F)C(F)(F)C(F)(F)C(F)(F)C(F)(F)C(F)(F)C(F)(F)C(F)(F)F`, for which the AC50 is 148 µM (active) and the result was inactive.

In the case of `O=C(Nc1ccc2[nH]ccc2c1)c1cc2cc(F)ccc2n1Cc1cccc(F)c1`, the molecule was classed as inactive.

As to `[O-][Cl+2]([O-])O`, the molecule was classed as inactive.

Take `Nc1ccc(-c2ccc(N)c(Cl)c2)cc1Cl`: the outcome was inactive.

Regarding `CCC(=O)c1ccccc1`, the molecule was called inactive.

On to `CCOP(=S)(OCC)SCCS(=O)(=O)CC`, for which the result was inactive.

Turning to `Cl/C=C\C[N+]12CN3CN(CN(C3)C1)C2`, the result was inactive.

Regarding `O=C1C2(Cl)C3(Cl)C4(Cl)C(Cl)(Cl)C5(Cl)C3(Cl)C1(Cl)C5(Cl)C24Cl` (stereo not given), the AC50 is 14.9 µM (active) and the result was inactive.

Turning to `CCOP(OCC)OCC`, the outcome was inactive.

Take `Clc1ccc(C2(Cn3cncn3)CC(Br)CO2)c(Cl)c1` (stereo not given): the call was inactive.

With `CCCCP(CCCC)CCCC`, the outcome was inactive.

Take `Nc1ccc(N=Nc2ccc(-c3ccc(N=Nc4c(S(=O)(=O)O)cc5cc(S(=O)(=O)O)c(N=Nc6ccccc6)c(O)c5c4N)cc3)cc2)c(N)c1`: the molecule was called inactive.

The next assay in a line: ATG_GLI_CIS: Attagene CIS-FACTORIAL HepG2 Assay for human Zinc Finger Protein GLI1 (AID 2282945). Conditions: HepG2, Attagene cis-factorial reporter mRNA, GLI element; actives raise or lower the signal. A digest of the protocol:
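HepG2 cells transiently transfected with cis-promoter multiplexed reporter units report endogenous transcription factor activity. After 24 h chemical exposure, reporter mRNA was quantified by RT-PCR, 6-FAM labelling, HpaI digestion and capillary electrophoresis, with bidirectional fitting against DMSO.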
Take `COc1cc(-c2ccc(N)c(OC)c2)ccc1N`: the molecule was called inactive.

Regarding `CC(=O)C(Cl)C(=O)N(C)C` (stereo not given), the molecule was classed as inactive.

As for `O=C(Cl)c1ccc(Cl)cc1`, the outcome was inactive.

In the case of `CC(C)(C)CC(C)(C)c1ccc(O)cc1`, the result was inactive.

`C=CC(=O)N(C)C`: the result was inactive.

For `CCOP(=O)(CN(CCO)CCO)OCC`, the call was inactive.

`C(=NC1CCCCC1)=NC1CCCCC1`: the molecule was classed as inactive.

Turning to `ClC1=C(Cl)[C@]2(Cl)[C@H]3[C@H]([C@H]4C=C[C@H]3C4)[C@@]1(Cl)C2(Cl)Cl`, the molecule was called inactive.

Turning to `CC(C)c1ccc(CO)cc1`, the call was inactive.

As for `CCC1(c2ccc(N)cc2)CCC(=O)NC1=O` (stereo not given), the molecule was called inactive.

For `COc1ccccc1OC`, the call was inactive.

On to `Clc1nc(Cl)nc(Cl)n1`, for which the outcome was inactive.

Turning to `CC(C)C1CCC(Cc2ccc(Cl)cc2)C1(O)Cn1cncn1` (stereo not given), the call was inactive.

Regarding `Cc1ccc2ccccc2c1C`, the molecule was called inactive.

In the case of `C[C@]12CC[C@H](O)CC1=CC[C@@H]1[C@@H]2CC[C@]2(C)C(=O)CC[C@@H]12`, the molecule was classed as inactive.

Consider `ClCc1cccnc1`, for which the outcome was inactive.

Turning to `C[C@]12CCC(=O)C[C@@H]1CC[C@@H]1[C@@H]2CC[C@]2(C)[C@@H](O)CC[C@@H]12`, the call was inactive.

In the case of `Oc1cccc2cccnc12`, the call was inactive.

As for `Cc1cc(Cl)ccc1O[C@H](C)C(=O)O`, the call was inactive.

Turning to `COc1ccc(C=O)cc1`, the molecule was called inactive.

Take `CNC(=O)O/N=C/C(C)(C)S(C)=O` (stereo not given): the molecule was called inactive.

Consider `COP(=S)(OC)Oc1ccc(S(=O)(=O)N(C)C)cc1`, for which the molecule was classed as inactive.

For `OCc1ccco1`, the result was inactive.

For `O=[N+]([O-])c1c(Cl)c(Cl)cc(Cl)c1Cl`, the call was inactive.

With `Cc1ccc(N)cc1Cl`, the outcome was inactive.

Consider `NC(=O)O`, for which the result was inactive.

For `O=C(O)C(F)(F)C(F)(F)C(F)(F)C(F)(F)C(F)(F)C(F)(F)C(F)(F)C(F)(F)C(F)(F)C(F)(F)F`, the AC50 is 174 µM (active) and the molecule was called inactive.

`O=C(Nc1ccc2[nH]ccc2c1)c1cc2cc(F)ccc2n1Cc1cccc(F)c1`: the molecule was classed as inactive.

For the molecule `[O-][Cl+2]([O-])O`, the result was inactive.

Take `Nc1ccc(-c2ccc(N)c(Cl)c2)cc1Cl`: the outcome was inactive.

Regarding `CCC(=O)c1ccccc1`, the molecule was called inactive.

Regarding `CCOP(=S)(OCC)SCCS(=O)(=O)CC`, the molecule was classed as inactive.

In the case of `Cl/C=C\C[N+]12CN3CN(CN(C3)C1)C2`, the molecule was classed as inactive.

As to `O=C1C2(Cl)C3(Cl)C4(Cl)C(Cl)(Cl)C5(Cl)C3(Cl)C1(Cl)C5(Cl)C24Cl` (stereo not given), the AC50 was 3.57 µM (active) and the molecule was called inactive.

In the case of `CCOP(OCC)OCC`, the call was inactive.

Turning to `Clc1ccc(C2(Cn3cncn3)CC(Br)CO2)c(Cl)c1` (stereo not given), the molecule was called inactive.

With `CCCCP(CCCC)CCCC`, the outcome was inactive.

On to `Nc1ccc(N=Nc2ccc(-c3ccc(N=Nc4c(S(=O)(=O)O)cc5cc(S(=O)(=O)O)c(N=Nc6ccccc6)c(O)c5c4N)cc3)cc2)c(N)c1`, for which the result was inactive.

(Values after PubChem BioAssay (EPA / NIEHS).)
